Assay outcomes from PubChem BioAssay.
TCR act = Activators of T cell receptors: qHTS campaign; primary human leukocytes, anti-CD3, IL-2 HTRF, 48 h; Potency, µM (highest dose often 9.22 µM), hits mostly activators; 330,000 tested, under 10 active; AID 504894, 2011
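Activity was scored as IL-2 release from primary human leukocytes given only a TCR signal (a-CD3 beads) plus compound for 48 hr. Detection used a two-antibody HTRF format read at 665nm.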
FBPA coupling cs = qHTS Assay for Inhibitors of Fructose-1,6-bisphosphate Aldolase from Giardia Lamblia: Coupling assay counterscreen; 290,000 compounds, 0.67% hits; coupling enzyme system counterscreen, AmpLite Red fluorescence; activity change, negative = inhibition, % at 58.2 µM, hits read low; in the data active = activity change below about -30%
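Counterscreen lacking aldolase: glyceraldehyde-3-phosphate coupling-enzyme reagent preincubated 10 min at RT with compound (at 57.5 uM final), then substrate/coupling system with AmpLite Red added; fluorescence read at 525/598 nm after 20 min RT.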
TSHR antag = Antagonists of the Thyroid Stimulating Hormone Receptor: HTS campaign; Thyrotropin receptor (Homo sapiens), P16473; TSHR-expressing cells, TSH-stimulated cAMP HTRF, 2 h; hits give low values; activity change, negative = inhibition, % at 11.5 µM; 330,000 compounds, 0.2% hits; AID 504810, 2011;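 active = activity change below a set negative limit, meaning inhibition stronger than a set level, cut at about -70% in these data; inconclusive = activity change between two set negative limits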
Target sequence (P16473 whole entry, looked up): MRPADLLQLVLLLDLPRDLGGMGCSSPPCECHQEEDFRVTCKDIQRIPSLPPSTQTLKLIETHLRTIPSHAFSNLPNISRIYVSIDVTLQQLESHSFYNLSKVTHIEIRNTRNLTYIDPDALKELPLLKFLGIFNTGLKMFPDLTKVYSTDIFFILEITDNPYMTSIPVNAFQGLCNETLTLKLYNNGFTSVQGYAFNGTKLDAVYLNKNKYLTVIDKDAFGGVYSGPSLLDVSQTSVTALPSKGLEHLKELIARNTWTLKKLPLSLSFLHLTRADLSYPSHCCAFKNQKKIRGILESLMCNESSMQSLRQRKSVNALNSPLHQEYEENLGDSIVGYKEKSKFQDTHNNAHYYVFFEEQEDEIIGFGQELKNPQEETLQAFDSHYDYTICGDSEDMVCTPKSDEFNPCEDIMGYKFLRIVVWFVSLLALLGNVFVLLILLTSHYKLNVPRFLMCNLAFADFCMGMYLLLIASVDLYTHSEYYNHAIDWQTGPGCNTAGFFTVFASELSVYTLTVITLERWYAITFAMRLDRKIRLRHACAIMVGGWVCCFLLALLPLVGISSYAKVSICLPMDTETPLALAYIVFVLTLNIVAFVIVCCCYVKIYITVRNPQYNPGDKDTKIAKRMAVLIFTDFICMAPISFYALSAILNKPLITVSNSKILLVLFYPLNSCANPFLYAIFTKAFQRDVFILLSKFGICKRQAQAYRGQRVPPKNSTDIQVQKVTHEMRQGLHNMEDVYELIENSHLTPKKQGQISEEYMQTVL
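Freshly harvested TSHR cells receive pin-tooled compound, then EC80 TSH at 4nM final. After 2 hours at 37 deg C, antibody in lysis buffer and cAMP-d2 are added; 30 minutes at ambient temperature precede the HTRF read.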
NPSR antag = qHTS Assay for Antagonists of the Neuropeptide S Receptor: cAMP Signal Transduction; CHO-NPSR cells, cAMP TR-FRET, antagonist mode; Potency, µM (highest dose often 38.3 µM), hits mostly inhibitors; 220,000 compounds, 1% hits; AID 1461, 2008; also: nearly all actives have a fitted effect of over 50% in size
TR SRC2 fluor cs = Total Fluorescence Counterscreen for Inhibitors of the Interaction of Thyroid Hormone Receptor and Steroid Receptor Coregulator 2 | TRb/SRC2 Texas Red total fluorescence interference | Potency, µM (series often up to 106 µM) | 280,000 compounds, 0.29% hits; active = well fitted curve in either direction with a large enough effect; inconclusive = small, poorly fitted or top-dose-only effect
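Flags fluorescent or light-absorbing compounds by total fluorescence, S + 2P, at 555 nm excitation and 632 nm emission. Mixture: 20 nM Texas Red SRC2 peptide, 0.6 uM human TRb LBD, 1 uM T3, 5% DMSO; compound exposure 5 h at ambient temperature.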
TRb-SRC2 inh = qHTS for Inhibitors of the Interaction of Thyroid Hormone Receptor and Steroid Receptor Coregulator 2; AID 1469, 2008; Potency, µM (series often up to 106 µM), hits mostly inhibitors; TRbeta-SRC2 peptide binding, fluorescence polarization; receptor liganded with 1 µM T3; Thyroid hormone receptor beta (Homo sapiens), P10828; 280,000 compounds, 0.065% hits; also: nearly all actives have a fitted effect of over 50% in size
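Fluorescence polarization of 20 nM Texas Red SRC2 peptide with 0.6 uM human TRb ligand-binding domain, in Tris buffer with 1uM T3 and 5% DMSO. Incubated 5 hr ambient; normalized to unbound and bound controls.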
Hits are given with their value; n = inactive; u = inconclusive; x = not tested or not shown; [ ] = dose if it differs, or a comment. This is a sample that favours compounds with a hit; in the whole collection about 1% have one here. Unless noted, calls follow the shape of the dose curve; as a rule, active = well fitted curve in the direction sought with a large enough effect; inconclusive = small, poorly fitted or top-dose-only effect, or another doubt; inactive = no such curve, though single readings can be large; an effect the other way counts as inactive or inconclusive.

SMILES | TCR act | FBPA coupling cs | TSHR antag | NPSR antag | TR SRC2 fluor cs | TRb-SRC2 inh
Cc1c(Cl)cccc1Cl | x | x | x | x | n | n
COC(=O)c1ccc(NC(=O)CC2C(=O)N(c3ccc(C)cc3)C(=O)N2Cc2ccc(OC)cc2)cc1 (configuration not stated) | x | x | x | x | n | n
Cn1cccc1/C=C1\CC(C(C)(C)C)C/C(=C\c2cccn2C)C1=O (configuration not stated) | n | n | n | 10µM | n | n
COc1ccc2[nH]c(=O)c(CN(Cc3ccco3)C(c3nnnn3Cc3ccccc3)C(C)C)cc2c1 (configuration not stated) | n | n | n | u | n | n
Cc1ccc(-c2ccccc2NC(=O)CCl)o1 | n | -50 | n | n | n | n
C/C(Cn1nnc([N+](=O)[O-])n1)=N\NC(=O)c1cccc(Cl)c1 | n | -36 | n | n | n | n
Nc1nc(Cl)cc(N2CCC(c3cc(-c4ccc(Cl)cc4)n[nH]3)CC2)n1 | n | n | n | 10µM | n | n
Cc1cc(-n2c(C)nc3ccccc3c2=O)ccc1NC(=O)c1cccc([N+](=O)[O-])c1 | x | x | x | x | n | n
COCCn1c(CCC(=O)Nc2ccc(OC)c(OC)c2)nc2cccnc21 | x | x | x | x | n | n
CN(CC(=O)Nc1ccc(Cl)cc1F)S(=O)(=O)c1ccc2c(c1)n(C)c(=O)c(=O)n2C | x | x | x | x | n | n
Cn1cc(/C=C2\SC(=S)N(NC(=O)c3ccccc3)C2=O)c2ccccc21 | n | n | n | n | u | 18µM
Cc1oc(C(=O)Nc2ccc(O)cc2)cc1COc1ccccc1 | n | -32 | n | n | n | n
O=C1C(Cl)=C(N2CCCCC2)C(=O)C(Cl)=C1c1cnc(N2CCCCC2)s1 | n | -46 | n | 6.3µM | n | n
CCO/C=C1\SC(=S)N(c2ccc(Cl)cc2)C1=O | n | n | n | n | n | u
O=S(=O)(NCCNC/C=C/c1ccc(Br)cc1)c1cccc2cnccc12 | x | x | x | n | n | n
C/C(=C\C(=S)Nc1ccccc1)Nc1cccc2ccccc12 | n | -49 | n | n | n | n
O=C(NCCCO)Nc1ccc2nc(-c3ccco3)c(-c3ccco3)nc2c1 | x | -43 | n | n | 14µM[quencher] | n
FC(F)(F)c1nc(-c2cccs2)ncc1-c1nnnn1-c1ccc(Cl)cc1 | x | n | -72 | u | n | n
C/C(=C\C(=S)Nc1ccccc1)Nc1ccc2ccccc2c1 | n | -37 | n | n | n | n
CCOc1cccc(C2c3[nH]c4ccccc4c3CCN2C(=O)Cc2cccc(OCC)c2OCC)c1 (configuration not stated) | x | x | x | x | n | n
O=C(O)c1ccc(-c2nc(-c3ccccc3)c(-c3cccs3)[nH]2)cc1 | n | n | n | n | n | n
CCCN1C(=O)S/C(=C\c2ccc(N3CCOCC3)o2)C1=O | n | -49.6 | n | n | n | n
OCCOCCOCCOCCO | x | x | x | x | n | n
O=C(O)CCCCCNS(=O)(=O)c1cccc2nsnc12 | n | n | n | n | n | n
COc1ccc(CCNC2=C(Cl)C(=O)N(CCc3ccc(OC)c(OC)c3)C2=O)cc1OC | n | n | -73.8 | u | n | n
SMILES | TCR act | FBPA coupling cs | TSHR antag | NPSR antag | TR SRC2 fluor cs | TRb-SRC2 inh
COc1cc(NC(=O)COC(=O)CNC(=O)c2ccc(Cl)cc2)c(C)cc1[N+](=O)[O-] | n | n | n | n | n | n
CNC(=O)C1CCC(Cn2c(=O)c3sccc3n(CC(=O)Nc3ccc(C)c(F)c3)c2=O)CC1 (configuration not stated) | x | x | x | x | n | n
O/N=C1\CCCc2oc3c(c21)CCCC3 | n | -31 | n | n | n | n
COc1ccc(CCNC(=O)c2nnn(CC(=O)Nc3ccc(C)cc3C)c2N)cc1OC | n | n | -82 | x | x | x
COc1cccc(NC2=C(NCCO)C(=O)c3ccccc3C2=O)c1 | n | -30 | n | x | x | x
CC(=O)O[C@@]1(C(C)=O)CCC2C3C=C(Cl)C4=CC(=O)C5CC5[C@@]4(C)C3CC[C@]21C (some centres not stated) | x | n | x | x | n | n
COc1cc(/C=C(/C(=O)c2cccs2)c2nc3ccccc3[nH]2)ccc1O | n | n | n | 10µM | n | n
CCCN(CCC)C(=O)CSc1nnc2cc(C)c3ccccc3n12 | x | x | x | x | n | n
CCOc1ccc(CCNC(=O)c2nc(-c3cccc(F)c3)n3c2CCCCC3)cc1OCC | x | x | x | x | 63µM[quencher] | n
O=[N+]([O-])c1ccc(-c2nc(C(Cl)Cl)c3ccccc3n2)cc1 | n | n | n | 2µM | n | n
CN(Cc1ccccc1Cl)C(=O)c1cc2ccccc2o1 | n | n | -102.1 | x | x | x
O=C(CCc1ccc(S(=O)(=O)N2CCOCC2)cc1)N/N=C/c1ccc(F)cc1F | n | n | n | n | n | n
O=[N+]([O-])c1ccc(O)c2cccnc12 | n | n | n | n | n | n
CCS(=O)(=O)N1CCCc2cc(C(=O)Nc3cc([N+](=O)[O-])ccc3C)ccc21 | x | x | x | x | n | n
O=C(/C(=C\c1ccccc1)c1nc2ccccc2[nH]1)c1ccc(Cl)cc1 | n | n | n | 10µM | n | n
CN(C)c1ncnc2c1NC1=C(S2)C(=NCCCC(=O)O)CC(C)(C)C1 | n | n | n | u | n | n
Cc1cc(NS(=O)(=O)c2ccc(NC(=O)c3ccccc3C)cc2)no1 | n | n | n | x | x | x
